Screens (PubChem BioAssay)
Bead autofluor: flagged as autofluorescent in microsphere protease counterscreen | fluorescence intensity (test concentration not listed) | hit rate 3.1% among 360,000 | compound autofluorescence counterscreen, microsphere flow cytometry; stronger effect = higher value; in the data active means fluorescence intensity above about 16000; inconclusive means no clear call, values can overlap the other calls
BoNT-A LC inh2: BoNT/A light chain protease inhibitors, primary screen, biochemical, flow cytometry, MLPCN library; multiplex microsphere protease substrate cleavage; inhibition, % at 10 µM; hit rate 0.17% among 360,000; AID 588499, 2011; further: plate controls were buffer without enzyme for full effect and enzyme alone for no effect
BoNT-F LC inh: BoNT/F light chain protease inhibitors, primary screen, biochemical, flow cytometry, MLPCN library; Botulinum neurotoxin type F light chain protease (Clostridium botulinum); Multiplex microsphere protease cleavage assay; inhibition, % at 10 µM; hit rate 0.22% among 360,000; in the data active means inhibition above about 35%, passing the limit was not always enough; inconclusive means no clear call, values can overlap the other calls; further: plate controls were buffer without enzyme for full effect and enzyme alone for no effect
TcdB GH inh: TcdB glycohydrolase inhibitors, primary screen, biochemical, single point, plate reader; TcdB glycohydrolase enzymatic assay; inhibition, % at 9.99 µM; hit rate 0.24% among 350,000; AID 652162, 2013; in the data active means inhibition above about 10%
Anthrax LF inh2: Bacillus anthracis LF protease inhibitors, primary screen, biochemical, multiplex microsphere, MLPCN library; Lethal factor (Bacillus anthracis), P15917; multiplex microsphere protease cleavage assay; inhibition, % at 10 µM; hit rate 0.12% among 360,000; further: plate controls were buffer without enzyme for full effect and enzyme alone for no effect
Active calls of the source: *; ? = inconclusive; . = no result given; ! = a repeat was not active. The sample as a whole holds a higher share of hits than the screen did. Unless noted, no stated cut-off is given here; in the data, active means inhibition above about 30%; inconclusive means no clear call, values can overlap the other calls; inactive means below that.

SMILES	Bead autofluor	BoNT-A LC inh2	BoNT-F LC inh	TcdB GH inh	Anthrax LF inh2
C[C@H](CO)N1C[C@H](C)[C@H](CN(C)Cc2ccc(C(=O)O)cc2)Oc2c(NC(=O)Nc3ccccc3)cccc2C1=O	.	.	.	-1	.
O=C(NCc1cccnc1)Nc1ccccc1	2270	0	-4	0	-1
CNC[C@H]1Oc2cc(C#Cc3ccccn3)ccc2S(=O)(=O)N([C@H](C)CO)C[C@H]1C	.	.	.	-1	.
O=c1[nH]cnc2sc3c(c12)CCN(Cc1ccccc1)C3	3721	3	-3	.	1
CCCCSc1nc2c(cc1C#N)CCC2	20908*	-1	-3	.	-1
CCOC(=O)Cn1c(S(=O)(=O)Cc2cccc(F)c2)nc(-c2ccccc2)c1-c1ccccc1	7957	0	-2	.	-5
C[C@@H](NC(=O)N(C)C[C@H]1OCc2ccccc2-c2c(n(C)c3ccccc23)C(=O)N([C@@H](C)CO)C[C@@H]1C)c1ccccc1	.	.	.	1	.
CCOc1ccc(Cc2nnc(SCC(N)=O)n2C)cc1	21499*	-2	-4	.	0
COc1ccccc1-n1c(C)nnc1SCC(N)=O	22827*	1	1	.	3
O=C(CSc1nnc(Cc2ccccc2)n1Cc1ccco1)NC1CCCC1	11034	0	1	.	-1
C[C@@H]1CN([C@@H](C)CO)C(=O)c2cccc(NC(=O)NC3CCCCC3)c2O[C@H]1CN(C)C(=O)NC1CCCCC1	.	.	.	1	.
COc1ccc(C2C(C(=O)N3CCOCC3)=C(C)NC3=C2C(=O)CC(C)(C)C3)c(OC)c1 (stereo unspecified)	6057	0	8	.	-3
Cc1ccc(Nc2c3c(nc4ncnn24)CCC3)cc1	23876*	-1	-2	1	0
CCOc1ccc(N2C(=O)CSC23CCCCC3)cc1	3963	0	4	.	2
CCOC(=O)CSc1nnc(NCC(=O)OC)c(=O)[nH]1	21379*	-6	-7	.	0
O=C(C1CCOCC1)N1CC[C@@H]2[C@H]1c1cc(-c3ccc(F)cc3)ccc1N[C@@H]2CO	.	.	.	-1	.
C[C@H](CO)N1C[C@H](C)[C@H](CN(C)Cc2ccc(Oc3ccccc3)cc2)Oc2ccc(NS(=O)(=O)c3cn(C)cn3)cc2C1=O	.	.	.	0	.
C[C@H](CO)N1C[C@H](C)[C@@H](CN(C)S(=O)(=O)c2ccc(Cl)cc2)Oc2ccc(NC(=O)c3ccncc3)cc2C1=O	.	.	.	0	.
COc1ccc(C2CC(c3ccccc3)Nc3nc(N)nn32)cc1 (stereo unspecified)	10689	-2	1	.	-9
COc1cccc(-c2cnc3c(c2)C(=O)N([C@H](C)CO)C[C@@H](C)[C@@H](CN(C)Cc2ccc(F)cc2)O3)c1	.	.	.	1	.
O=C(NC(=S)Nc1ccc2c(c1)OCCO2)c1ccccc1	25451*	?	-7	0	-3
CC1(C)CC(=O)C2=C(C1)OC(N)=C(C#N)C2C1CC=CCC1 (stereo unspecified)	22645*	3	-1	0	0
Cc1nc2ncccn2c1-c1csc(Nc2ccccc2)n1	2512	4	38*	-1	0
CC(=O)Nc1cccc(C(=O)/C=C/c2ccco2)c1	22380*	?	-1	.	-6
CCOC(=O)c1ccc(NS(=O)(=O)c2cc(-c3nnnn3CC)ccc2OC)cc1	19076*	?	0	.	-2
SMILES	Bead autofluor	BoNT-A LC inh2	BoNT-F LC inh	TcdB GH inh	Anthrax LF inh2
COc1ccc(OCCSc2nnc(CCNC(=O)c3ccc(OC)cc3)n2C)cc1	8027	0	3	.	4
Cc1csc(NC(=O)CSc2nc3ccccc3c(=O)[nH]2)n1	10517	0	8	.	16
COc1ccc2nc(NNC(=O)C3COc4ccccc4O3)sc2c1 (stereo unspecified)	5933	0	-8	39*	-2
CCOC(=O)C1=C(C)NC(C)=C(C(=O)OCC)C1C(=O)O	20924*	?	-4	.	1
CCNC(=O)C[C@H]1CC[C@H]2[C@@H](COC[C@@H](O)CN2C(=O)Nc2ccc3c(c2)OCO3)O1	.	.	.	-2	.
Cc1ccccc1OCCCN1CCOCC1	3547	-3	-21	1	12
COc1ccc(Nc2nnc(SCc3cc([N+](=O)[O-])cc4c3OCOC4)s2)cc1	23675*	-1	-3	.	-1
O=C(O)c1ccc(-n2nnc3ccccc32)c([N+](=O)[O-])c1	4013	-1	-2	14*	-18
CCOc1cc(S(=O)(=O)NCc2ccc(OC)cc2)c(OCC)cc1-n1cnnn1	23322*	?	0	.	-4
C[C@H](CO)N1C[C@H](C)[C@H](CN(C)S(=O)(=O)c2ccc(Cl)cc2)OCCCC[C@H](C)Oc2ccc(NC(=O)C3CCCCC3)cc2C1=O	.	.	.	0	.
O=C(Nc1ccc2c(c1)OCCO2)C1CCCN1S(=O)(=O)c1ccc(Cl)cc1 (stereo unspecified)	3277	-1	-3	.	6
O=C(C[C@H]1CC[C@H](NS(=O)(=O)c2ccccc2)[C@@H](CO)O1)N1CCC(Cc2ccccc2)CC1	.	.	.	0	.
O=C(C[C@H]1CC[C@H](NC(=O)C2CC2)[C@@H](CO)O1)NC1CCC1	.	.	.	0	.
COc1ccccc1S(=O)(=O)N[C@H]1CC[C@@H](CCNC(=O)C2CCC2)O[C@H]1CO	.	.	.	-3	.
CCOC(=O)N1CCN(c2ncnc3c2oc2nc(C(C)C)c4c(c23)CCC4)CC1	20792*	4	4	.	-5
COc1ccc(C(=O)N2CCN(Cc3cc(OC)c(O)c(OC)c3)CC2)cc1OC	6787	0	-4	.	-2
COc1cc(/C=N/NC(=O)c2c(C)nc3ccc(Cl)cn23)cc(OC)c1OC	3531	-1	16	13*	7
O=C1c2[nH]nc(-c3ccccc3O)c2C(c2ccc(F)cc2)N1CC1CCCO1 (stereo unspecified)	9799	0	-8	.	-6
CCn1c2ccccc2c2nc3ccccc3nc21	8426	18	0	.	-5
CN1C(=CC=C2C=C(I)C(=O)C(I)=C2)C(C)(C)c2ccccc21	3157	101*	19	1	55*
O=C(CN1C(=O)CCSc2ccccc21)Nc1ccc2c(c1)OCCO2	16584*	-1	-7	.	-7
O=C(NCCc1ccncc1)c1ccccc1F	21712*	3	4	.	1
CC(C)(C)c1cc(Cc2ccccc2)[nH]n1	23025*	?	-2	.	-5
Cc1ccc(S(=O)(=O)N2CCCCC2C(=O)NCc2ccco2)cc1 (stereo unspecified)	4340	1	-4	.	-5
CC(=O)Nc1cccc(NC(=O)CSc2nc(C)c(C)c(C)c2C#N)c1	21241*	?	5	.	0
CC(=O)c1ccc(NC(=O)C2CC(c3ccc(F)cc3)=NO2)cc1 (stereo unspecified)	23509*	-1	-3	.	-2
CCOC(=O)C1CCCN(C(=O)N2CCOCC2)C1 (stereo unspecified)	19919*	?	-1	.	-2
CC(=O)NC[C@H]1[C@@H](c2ccc(-c3cccnc3)cc2)[C@@H](CO)N1C(=O)CC1CC1	.	.	.	0	.
